TROY signal inh: TROY signaling inhibition; Q293 LMP1-TROYcd NF-kB luciferase reporter, 4 h; inhibition, % at 10 µM; 360,000 compounds, 0.98% hits; AID 1347056;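 active means compounds whose plate-normalised and pattern-corrected inhibition of the luciferase reporter signal at the single screening dose is 50% or more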
TWEAK-Fn14 inh: TWEAK-Fn14 signaling inhibition; TWEAK-stimulated Fn14 reporter cells, luciferase luminescence, 8 h; 360,000 compounds, 2% hits; inhibition, % at 10 µM; in the data active means inhibition above about 50%
LGR2 inh: Drosophila LGR2 receptor signaling inhibition; HEK293 LGR2, CRE-luciferase, bursicon-stimulated, 4 h; inhibition, % at 9.99 µM; 380,000 compounds, 0.35% hits; AID 720647;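 active means drop in luminescence signal, shown as inhibition above about 50% in the replicate tests, limit read from the data, passing the limit was not always enough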;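 further: agonist challenge used bursicon conditioned medium at about half maximal strength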
HSP90 refold inh: HSP90 refolding inhibition in rabbit reticulocyte lysate | luciferase refolding luminescence, 3 h | inhibition, % at 5.6 µM | 290,000 compounds, 0.91% hits;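 active means inhibition above the screen-wide mean plus 3 SD, computed separately per campaign, cut at about 16% in these data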;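 further: 0% = DMSO wells and 100% = 60 µM geldanamycin wells; inhibitors lower the luminescence because luciferase stays unfolded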
The depositor's hits bear a star. The list is not random: actives were taken first. Their share in the collection is about 2.2%.

Cc1onc(-c2c(F)cccc2Cl)c1C(=O)Nc1ccc(S(=O)(=O)N2CCOCC2)cc1 was read as TROY signal inh 7, TWEAK-Fn14 inh 4 and LGR2 inh 15.
For C[C@@H]1CCCCO[C@H](CN(C)C(=O)Nc2ccc(F)cc2)[C@H](C)CN([C@@H](C)CO)C(=O)c2cc(NC(=O)C3CCCCC3)ccc2O1 the results were LGR2 inh 5.
Screening C[C@H]1CCCCO[C@H](CN(C)C)[C@@H](C)CN([C@@H](C)CO)C(=O)c2cc(NS(=O)(=O)c3cn(C)cn3)ccc2O1 returned LGR2 inh 2.
CCC(=O)Nc1ccc2c(c1)C(=O)N(C)C[C@H](OC)[C@H](C)CN(C(=O)C1CCC1)[C@H](C)CO2 was read as LGR2 inh -16.
Screening COc1cc(/C=C(\C#N)c2nc3ccccc3[nH]2)ccc1Oc1ccc([N+](=O)[O-])cn1 returned TROY signal inh 52*, TWEAK-Fn14 inh 0, LGR2 inh -21 and HSP90 refold inh 1.
`CCc1ccc(-c2nn(-c3ccccc3)cc2C2SCC(=O)N2Cc2ccco2)cc1` (stereo not drawn) gave TROY signal inh 1, TWEAK-Fn14 inh 53* and HSP90 refold inh 2.
CC(C)NC(=O)N(C)C[C@@H]1Oc2ncc(-c3ccccc3F)cc2C(=O)N([C@@H](C)CO)C[C@@H]1C was read as LGR2 inh -2.
COc1ccc(/C=C/C(=O)Nc2ccc(C(C)=O)cc2)cc1S(=O)(=O)N1CCOCC1 was read as TROY signal inh -7, TWEAK-Fn14 inh 5 and LGR2 inh -3.
Screening CC1CSc2ccccc2NC1=S (stereo not drawn) returned TROY signal inh -4, TWEAK-Fn14 inh -21 and HSP90 refold inh 6.
Screening Nc1cc2sc(-c3ccc(C(=O)O)cc3)nc2cc1Cl returned TROY signal inh -15, TWEAK-Fn14 inh 29, LGR2 inh inconclusive and HSP90 refold inh 18*.
Screening Cc1cc(N/N=C/c2ccccc2O)nc(-c2ccccc2O)n1 returned TROY signal inh -30, TWEAK-Fn14 inh 29, LGR2 inh 0 and HSP90 refold inh 5.
CC(On1c(-c2ccccc2)nc2ccc(Cl)cc21)C(=O)O (stereo not drawn) was read as TROY signal inh -61, TWEAK-Fn14 inh -23, LGR2 inh -25 and HSP90 refold inh -1.
Screening Cc1ccn2cc(-c3cc4ccccc4oc3=O)nc2c1 returned TROY signal inh 0, TWEAK-Fn14 inh 66*, LGR2 inh 46 and HSP90 refold inh 6.
CCOc1cc(C(=O)Nc2cc(C)ccn2)cc(OCC)c1OCC was read as TROY signal inh -2, TWEAK-Fn14 inh 15 and HSP90 refold inh 0.
`O=C(Nc1cccc(Cl)c1)c1ccc(S(=O)(=O)NCC2CCCO2)cc1` (stereo not drawn) gave TROY signal inh 4, TWEAK-Fn14 inh 63*, LGR2 inh 0 and HSP90 refold inh -5.
For CC(C)NC(=O)Nc1ccc2c(c1)C(=O)N([C@@H](C)CO)C[C@H](C)[C@H](CN(C)Cc1ccccc1)O2 the results were LGR2 inh -23.
Screening O=C(COC(=O)c1ccccc1C(=O)c1ccc(Cl)c([N+](=O)[O-])c1)NC1CC1 returned TROY signal inh 65*, TWEAK-Fn14 inh 95*, LGR2 inh 105* and HSP90 refold inh -5.
For CC1Cc2ccccc2N1C(=O)Cn1nnc(-c2ccccc2NC(=O)C2CCC2)n1 (stereo not drawn) the results were TROY signal inh 59*, TWEAK-Fn14 inh 45 and HSP90 refold inh -1.
Screening C[C@H]1CN([C@@H](C)CO)S(=O)(=O)c2ccc(-c3ccc(C(=O)N(C)C)cc3)cc2O[C@H]1CN(C)C(=O)C1CC1 returned LGR2 inh 2.
For Cc1nc(SCc2nc3cc(Cl)c(F)cc3[nH]2)c2oc3ccccc3c2n1 the results were TROY signal inh 6, TWEAK-Fn14 inh 53* and LGR2 inh 18.
`C/C(=C/CCC(C)[C@H]1CC[C@@]2(C)C3=C(CC[C@]12C)[C@@]1(C)CCC(=O)C(C)(C)[C@@H]1CC3)C(=O)O` (stereo partly drawn) gave TROY signal inh 53*, TWEAK-Fn14 inh 10 and HSP90 refold inh 4.
`CC(=O)c1cccc(NC(=O)COc2cc3oc(=O)c(CC(C)O)c(C)c3cc2Cl)c1` (stereo not drawn) gave TROY signal inh 45, TWEAK-Fn14 inh 60*, LGR2 inh 41 and HSP90 refold inh 0.
COc1ccccc1-c1csc2ncnc(Sc3nnnn3C)c12 was read as TROY signal inh -8, TWEAK-Fn14 inh 23 and LGR2 inh 17.
CCCCCc1ccc(-c2ccc(/C=C/C(=O)O)cc2)nc1 was read as TROY signal inh -31, TWEAK-Fn14 inh 60*, LGR2 inh -2 and HSP90 refold inh 14.
Screening C=C(C)C(=O)Oc1ccc(N2C(=O)CCC2=O)cc1 returned TROY signal inh 4, TWEAK-Fn14 inh 1, LGR2 inh -3 and HSP90 refold inh -2.
CO[C@H]1CN(C)C(=O)c2cc(NC(=O)C3CCCCC3)ccc2OC[C@@H](C)N(C)C[C@H]1C was read as LGR2 inh 5.
`Cc1ccnc(NC(=O)c2ccc(C(=O)c3ccccc3)cc2)c1` gave TROY signal inh 61*, TWEAK-Fn14 inh 88* and LGR2 inh 55*.
COc1ccc(Nc2oc(COc3ccccc3F)nc2C#N)cc1 was read as TROY signal inh -31, TWEAK-Fn14 inh 57*, LGR2 inh 8 and HSP90 refold inh 2.
For COc1ccccc1CC(=O)N(Cc1ccccc1)c1ccc(C)cc1 the results were TROY signal inh 9, TWEAK-Fn14 inh -5, LGR2 inh 6 and HSP90 refold inh 2.
`CC(=O)Nc1cc2ccccc2oc1=O` gave TROY signal inh 2, TWEAK-Fn14 inh -18, LGR2 inh -5 and HSP90 refold inh -2.
Cc1cc(C(=O)Nc2nc3c(s2)CCCC3)no1 was read as TROY signal inh -2, TWEAK-Fn14 inh 61* and HSP90 refold inh 12.
`C[C@@H]1CCCCO[C@H](CN(C)C(=O)c2ccccc2)[C@@H](C)CN([C@H](C)CO)C(=O)c2cc(NC(=O)Nc3ccccc3)ccc2O1` gave LGR2 inh -11.
CCC(=O)N1C[C@H](C)[C@H](OC)CN(C)C(=O)c2ccc(NC(=O)C3CCOCC3)cc2OC[C@H]1C was read as LGR2 inh 8.
